The source of these data is PubChem BioAssay (NCATS).

The structures appear in SMILES notation. Several values for one entry are separate records, joined by “and”; a condition that tells them apart may be missing. Equal entries are not always repeated. Results filed as inconclusive are left out. Where a structure was tested more than once in an assay, its records may differ in their call. Activity calls are given as the source filed them. Calls come from the whole dose curve; as a rule, active = well fitted curve in the direction sought with a large enough effect; inconclusive = small, poorly fitted or top-dose-only effect, or another doubt; inactive = no such curve, though single readings can be large; an effect the other way counts as inactive or inconclusive.

The nature of assay [1]: Viability qHTS for spleen associated tyrosine kinase inhibitor (SYKi) naive MV4-11 cells (AID 1963823). Note: nearly all actives have a fitted effect of over 40% in size. Note: potency is the fitted concentration of half-maximal effect. In a few lines:
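Read-out: CellTiter-Glo luminescence. Exposure: 72 hr, 37 C, 5% CO2, 95% humidity. Cells: MV4-11 without SYK inhibitor history, 500/well, qHTS format.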

Assay [2] in a line: Viability qHTS for spleen associated tyrosine kinase inhibitor (SYKi) drug resistant MV4-11 cells (AID 1963824). Note: nearly all actives have a fitted effect of over 35% in size. Note: potency is the fitted concentration of half-maximal effect. In a few lines:
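SYK-inhibitor-resistant MV4-11 AML cells were seeded at 500 per well onto compound and cultured 72 hours (37 °C, 5% CO2). CellTiter-Glo was then added, and after 10 min at room temperature, luminescence gave viability.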

A short description of assay [3]: Quantitative highthroughput screen to assess conditional lethalithy of NOMO1 cells grown in RPMI1640 with untreated serum (RPMI+s) (AID 1963876).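 For Viability: 100% = DMSO wells and 0% = empty wells without cells.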 Note: nearly all actives have a fitted effect of over 35% in size. Note: potency is the fitted concentration of half-maximal effect. In a few lines: (§1)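 Each medium arm—HPLM with 10% dialyzed FBS, or RPMI1640 with 5 mM glucose and 10% untreated or dialyzed FBS—was screened against an 11-point, 3-fold compound titration for 48 h at 37 °C, with CellTiter-Glo luminescence as endpoint.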

The nature of assay [4]: Quantitative highthroughput screen to assess conditional lethalithy of NOMO1 cells grown in RPMI1640 with dialyzed fetal bovine serum (RPMI+ds) (AID 1963877).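 For Viability: series mostly up to about 46 µM; 100% = DMSO control wells and 0% = empty wells.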 Note: nearly all actives have a fitted effect of over 30% in size. Note: potency is the fitted concentration of half-maximal effect. In a few lines:
as §1

Assay [5] can be described thus: Quantitative highthroughput screen to assess conditional lethalithy of NOMO1 cells grown in Human Plasma-Like Medium with dialyzed fetal bovine serum (HPLM+ds) (AID 1963878).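 For Viability: 100% = DMSO wells and 0% = empty wells on each plate.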 Note: nearly all actives have a fitted effect of over 35% in size. Note: potency is the fitted concentration of half-maximal effect. In a few lines: as §1
Assay [6] can be described thus: Quantitative highthroughput screen to assess conditional lethalithy of P12 Ichikawa cells grown in Human Plasma-Like Medium with dialyzed fetal bovine serum (HPLM+ds) (AID 1963879). For Viability: series mostly up to about 46 µM. Note: nearly all actives have a fitted effect of over 35% in size. Note: potency is the fitted concentration of half-maximal effect. The note with it: Potency: viability. In a few lines: as §1
Assay [7] is described as follows: Quantitative highthroughput screen to assess conditional lethalithy of P12 Ichikawa cells grown in RPMI1640 with dialyzed fetal bovine serum (RPMI+ds) (AID 1963880).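 For Viability: 100% = DMSO wells and 0% = empty wells on each plate.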 Note: nearly all actives have a fitted effect of over 35% in size. Note: potency is the fitted concentration of half-maximal effect. The settings on record: Potency: P12-Ichikawa viability. In a few lines: as §1
The nature of assay [8]: Quantitative highthroughput screen to assess conditional lethalithy of P12 Ichikawa cells grown in RPMI1640 with untreated serum (RPMI+s) (AID 1963881).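 For Viability: series mostly up to about 46 µM; 100% = DMSO wells and 0% = empty wells without cells.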 Note: nearly all actives have a fitted effect of over 35% in size. Note: potency is the fitted concentration of half-maximal effect. The settings on record: Potency: viability. In a few lines: as §1
Assay [9] can be described thus: Cellular viability qHTS for adrenocortical cancer (ACC) cell line SW-13 (AID 1963989).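 For activity (max response): cells grown in serum-free medium with ITS supplement; % is set by controls: 0 for no effect and ±100 for the full control effect.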 Note: nearly all actives have a fitted effect of over 65% in size. Note: potency is the fitted concentration of half-maximal effect. The settings on record: SW-13 ACC cells viability, CellTiter-Glo, 48 h; activity (max response): stronger effect = lower value. In a few lines:
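SW-13 cells in ITS-supplemented serum-free DMEM were plated overnight, then exposed for 48 h at 37C to compound titrations (up to 46 uM final). Viability was read by CellTiter-Glo luminescence; four-parameter logistic fits gave IC50 and efficacy.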

The nature of assay [10]: Cellular viability qHTS for adrenocortical cancer (ACC) cell line NCI-H295R (AID 1963990). Note: nearly all actives have a fitted effect of over 60% in size. Note: potency is the fitted concentration of half-maximal effect. In a few lines: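 Luminescent ATP read-out (CellTiter-Glo, 20 min RT) after 48 h drug exposure of NCI-H295R cells; a titration up to 46 uM final. Data normalized to doxorubicin (100% inhibition) and DMSO (0%); 4-parameter fit gives IC50, max response.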
Assay [11] can be described thus: Quantitative highthroughput screen to assess conditional lethalithy of SEM cells grown in Human Plasma-Like Medium with dialyzed fetal bovine serum (HPLM+ds) (AID 1963882). In a few lines:
as §1

A short description of assay [12]: Quantitative highthroughput screen to assess conditional lethalithy of SEM cells grown in RPMI1640 with unreated serum (RPMI+s) (AID 1963883). In a few lines: as §1
Assay [13] in a line: Quantitative highthroughput screen to assess conditional lethalithy of SEM cells grown in RPMI1640 with dialyzed fetal bovine serum (RPMI+ds) (AID 1963884). In a few lines:
as §1

As to `CC(C)NCC(O)c1ccc(O)c(O)c1` (configuration not stated), the Potency result in assay [1], in assay [2] and in assay [10] was “inactive” each time. Further, the Potency in assay [3] was 5.9 µM (active); in [4] it was 7.43 µM (active); in assay [5], 4.69 µM (active); in assay [6], 6.62 µM (active); in assay [7], 9.35 µM (active); in [8] it was 7.43 µM (active). The activity (max response) in assay [9] was 9.6% (inactive) and -17.4% (inactive).
`C[C@@H](NCc1cc2ccccc2[nH]1)c1cccc2ccccc12`: the Potency in assay [1] was 6.61 µM (active); in [2], 7.42 µM (active); in assay [9], 25.1 µM (active); in [10] it was 12.6 µM (active). For the same compound, the Potency result in assay [3], in assay [4], in [5], in assay [6], in assay [7] and in [8] was “inactive” each time.
As to `CCCc1nc2c(C)cc(-c3nc4ccccc4n3C)cc2n1Cc1ccc(-c2ccccc2C(=O)O)cc1`, the Potency in [1] was 750 nM (active) and inactive. For the same compound, the Potency result in assay [2], in [3], in [4], in assay [5], in [6] and in assay [7] was “inactive” each time. Further, the Potency result in assay [11], in assay [12], in assay [13] and in [10] was “inactive” throughout. For the same compound, in [9], the activity (max response) was 3.79% (inactive) and 0.0088% (inactive).
